# Source: the supplement of paper PMC11383364
# ± gives the standard deviation of the averaged measurements.
# Test system: SUM149
# Test: percent difference in area under dose-response curve of relative cell number, RPMI vs HPLM; higher = drug relatively more effective in HPLM than RPMI (negative = less effective in HPLM)
# Settings: treatment time: 72 h; dose range: 10-point, 1 nM to 20 µM; media compared: RPMI vs HPLM
# Method: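 SUM149 triple-negative breast cancer cells, 500 cells/well in 384-well plates, were grown in RPMI or human plasma-like medium (HPLM) with 5% dialyzed FBS. They were pin-transferred with an anticancer plus metabolic-inhibitor library in 10-point dose series (20 µM to 1 nM). After 72 h, cells were fixed, stained with bisbenzimide and counted by Acumen plate cytometry. The AUC of relative survival vs dose was computed per medium, and the percent difference in AUC between RPMI and HPLM is reported.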
row,Compound,percent difference in area under dose-response curve [%]
1,CCCc1cc(-c2nc(-c3ccc(C)cc3)cs2)ccn1 [Fatostatin_A],-2.81
2,COc1cc2/c(=N/c3ccc(Br)cc3F)nc[nH]c2cc1OCC1CCN(C)CC1 [Vandetanib],-3.62
3,COc1cc(O)c(CC=C(C)C)c(O)c1C(=O)/C=C/c1ccc(O)cc1 [Xanthohumol],-9.86
4,CN(NC(=O)CC(=O)NN(C)C(=S)c1ccccc1)C(=S)c1ccccc1 [Elesclomol],-21.3 ± 1.7
5,CO[C@H]1C[C@@H]2CC[C@@H](C)[C@@](O)(O2)C(=O)C(=O)N2CCCC[C@H]2C(=O)O[C@H]([C@H](C)C[C@@H]2CC[C@@H](O)[C@H](OC)C2)CC(=O)[C@H](C)/C=C(\C)[C@@H](O)[C@@H](OC)C(=O)[C@H](C)C[C@H](C)/C=C/C=C/C=C/1C [Rapamycin],12.8
6,C#Cc1cccc(Nc2ncnc3cc(OCCOC)c(OCCO)cc23)c1,-0.553
7,CCCCC[C@H](CC(=O)NO)C(=O)N[C@H](C(=O)N1CCC[C@H]1CO)C(C)C [Actinonin],1.68
8,CCCCCCCCCCCCC/C=C/[C@@H](O)[C@H](CO)N(C)C [N_N_Dimethylsphingosine],6.06
9,C#Cc1cccc(Nc2ncnc3cc(OC)c(OCCCCCCC(=O)NO)cc23)c1,8.57
10,CNCc1ccc(-c2[nH]c3cc(F)cc4c3c2CCNC4=O)cc1 [Rucaparib],-14.3
11,Nc1ccc(C(=O)Nc2cccc(-c3nc(N4CCOCC4)c4oc5ncccc5c4n3)c2)cn1,7.67
12,CC1(C)C=C(CN2C/C(=C\c3ccc(F)cc3)C(=O)/C(=C/c3ccc(F)cc3)C2)C(C)(C)N1O,2.04
13,CC(=O)Nc1cccc(-n2c(=O)n(C3CC3)c(=O)c3c(Nc4ccc(I)cc4F)n(C)c(=O)c(C)c32)c1,-18.1
14,O=C(Nc1cccc(C(F)(F)F)c1)Nc1cc(S(=O)(=O)NC2CC2)ccc1-c1ccsc1,-8.01
15,CCOC(=O)[C@@H](N)CCC(=O)N[C@@H](CSCc1ccccc1)C(=O)N[C@@H](C(=O)OCC)c1ccccc1 [Telintra],2.03
16,CCN(CCCOc1ccc2c(Nc3cc(CC(=O)Nc4cccc(F)c4)[nH]n3)ncnc2c1)CCOP(=O)(O)O [Barasertib],-20.6
17,C=CCN(C)CCCCCCOc1ccc(C(=O)c2ccc(Br)cc2)c(F)c1,-0.097
18,COc1cc([C@@H]2c3cc4c(cc3[C@@H](O[C@@H]3O[C@@H]5CO[C@@H](c6cccs6)O[C@H]5[C@H](O)[C@H]3O)[C@H]3COC(=O)[C@H]23)OCO4)cc(OC)c1O [Teniposide],-42.7
19,C[C@@H](Oc1cc(-c2cnn(C3CCNCC3)c2)cnc1N)c1c(Cl)ccc(F)c1Cl [Crizotinib],-5.74
20,N#CC[C@H](C1CCCC1)n1cc(-c2ncnc3[nH]ccc23)cn1 [Ruxolitinib],-7.13

row,Compound,percent difference in area under dose-response curve [%]
1,CC1=CC(=O)c2ccccc2C1=O [Menadione],-3.63
2,COc1cc2ncnc(Nc3ccc(F)c(Cl)c3)c2cc1OCCCN1CCOCC1 [Gefitinib],-2.1
3,CC(C)n1c(/C=C/C(O)CC(O)CC(=O)O)c(-c2ccc(F)cc2)c2ccccc21 (stereo not given) [Fluvastatin_sodium],-8.4
4,Cc1cc([N+](=O)[O-])ccc1NS(=O)(=O)c1cc(Cl)ccc1Cl,11.9
5,CS(=O)(=O)CCNCc1ccc(-c2ccc3ncnc(Nc4ccc(OCc5cccc(F)c5)c(Cl)c4)c3c2)o1 [Lapatinib],-5.33
6,COc1cc2c(N3CCN(C(=O)Nc4ccc(OC(C)C)cc4)CC3)ncnc2cc1OCCCN1CCCCC1 [Tandutinib],-4.18
7,O=C1c2c(O)ccc(O)c2C(=O)c2c(NCCNCCO)ccc(NCCNCCO)c21 [Mitoxantrone],-23.7
8,Nc1nc(F)nc2c1ncn2[C@@H]1O[C@H](COP(=O)(O)O)[C@@H](O)[C@@H]1O [Fludarabine_Phosphate],-16.9
9,Nc1ccc(-c2ccc3ncc4ccc(=O)n(-c5cccc(C(F)(F)F)c5)c4c3c2)cn1 [Torin_2],-2.02
10,COc1cc(Nc2ncc3c(n2)-c2ccc(Cl)cc2C(c2c(F)cccc2OC)=NC3)ccc1C(=O)O,-13.5
11,COc1c(C)c2c(c(O)c1C/C=C(\C)CCC(=O)OCCN1CCOCC1)C(=O)OC2 [Mycophenolate_mofetil],-4.5
12,Cc1cnc(Nc2ccc(OCCN3CCCC3)cc2)nc1Nc1cccc(S(=O)(=O)NC(C)(C)C)c1,-10.7
13,CC(C)(C)c1cc(C(=O)C(C#N)=NNc2cccc(Cl)c2)no1,-6.64
14,Fc1cc(-c2cccc3ncc(-c4cnn(C5CCNCC5)c4)nc23)cc(F)c1CN1CCOCC1,2.04
15,CCCCc1nc2cc(/C=C/C(=O)NO)ccc2n1CCN(CC)CC,0.47
16,CS(=O)(=O)N1CCc2c(-c3cnc(N)nc3)nc(N3CCOCC3)nc21,-3.59
17,Cc1cc2c(F)c(Oc3ncnn4cc(OC[C@@H](C)O)c(C)c34)ccc2[nH]1 [Brivanib],-2.59
18,O=C(Nc1cccc(Cl)c1)Nc1ncc(CCNc2ncnc3ccsc23)s1 [SNS314_Mesylate],-24.4
19,Cc1ccc([N+](=O)[O-])cc1S(=O)(=O)N(C)/N=C/c1cnc2ccc(Br)cn12,-9.04
20,CN1CCC(CNc2ccc3ncc(-c4cccc(OC(F)(F)F)c4)n3n2)CC1 [SGI1776_free_base],-10.5
